Hits are enriched below; roughly 4.7% of the tested compounds scored in any of these assays.
HSF-1 act = increases HSF-1 driven luciferase reporter signal; NIH3T3-HGL HSF-1 luciferase reporter, MG132, 8 h; 100% = twice DMSO control signal; activation, % at 9 µM; 300,000 tested, 1.7% active;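 active means mean replicate activation of at least 50% with a set share of replicates each reaching 50%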;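 further: 0% = median of the neutral control wells and 100% = twice that signal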
HSP90 inh = inhibitors of HSP90 luciferase refolding in rabbit reticulocyte lysate | luciferase refolding luminescence, 3 h | 290,000 tested, 0.91% active | inhibition, % at 5.6 µM;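 active means inhibition above the screen-wide mean plus 3 SD, computed separately per campaign, cut at about 16% in these data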;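 further: 0% = DMSO wells and 100% = 60 µM geldanamycin wells; inhibitors lower the luminescence because luciferase stays unfolded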
TWEAK-Fn14 inh = blocks TWEAK-Fn14 interaction in a reporter cell assay; TWEAK-stimulated Fn14 reporter cells, luciferase luminescence, 8 h; inhibition, % at 10 µM; 360,000 tested, 2% active; in the data active means inhibition above about 50%
EBV LMP1 NFkB = reduces LMP1-driven NF-kappaB luciferase signal. 350,000 tested, 0.69% active. inhibition, % at 12.5 µM. LMP1-induced NF-kappaB luciferase reporter cells, luminescence; in the data active means inhibition above about 41%;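 further: 0% = neutral control wells and 100% = reference inhibitor control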
TROY signal inh = TROY signaling inhibition; AID 1347056; Q293 LMP1-TROYcd NF-kB luciferase reporter, 4 h; 360,000 tested, 0.98% active; inhibition, % at 10 µM;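 active means compounds whose plate-normalised and pattern-corrected inhibition of the luciferase reporter signal at the single screening dose is 50% or more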
HSF1 inh = HSF1 inhibition. NIH3T3-HGL HSE-luciferase, MG132-induced, luminescence 8 h; hits give low values. activity change, negative = inhibition, % at 7.5 µM (by protocol). 300,000 tested, 0.77% active. AID 2098;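 active means more than half of replicate wells show activity change below -50%, luminescence cut by over half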;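 further: luciferase reports HSF-1 transcriptional activity via heat shock element; 0% = median of DMSO wells and -100% = zero luminescence signal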
HSP90 inh confirm = confirmation of HSP90 inhibitors; shares compounds with HSP90 inh; rabbit reticulocyte lysate, luciferase refolding luminescence, 3 h; inhibition, % at 5.9 µM; 2,300 tested, 64% active; AID 1846; in the data active means inhibition above about 18%;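 further: 0% = vehicle wells and 100% = reference inhibitor wells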
FLuc counter = blocks native firefly luciferase in HSP90 counter-screen. 2,300 tested, 48% active. shares compounds with HSP90 inh. inhibition, % at 5.9 µM. purified native firefly luciferase, luminescence. AID 1847;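 active means inhibition above the mean inhibition of all tested sample wells plus 3 SD, cut at about 10% in these data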;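 further: 0% = DMSO with luciferase and 100% = wells lacking luciferase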
Target sequence (P08659 whole entry, looked up): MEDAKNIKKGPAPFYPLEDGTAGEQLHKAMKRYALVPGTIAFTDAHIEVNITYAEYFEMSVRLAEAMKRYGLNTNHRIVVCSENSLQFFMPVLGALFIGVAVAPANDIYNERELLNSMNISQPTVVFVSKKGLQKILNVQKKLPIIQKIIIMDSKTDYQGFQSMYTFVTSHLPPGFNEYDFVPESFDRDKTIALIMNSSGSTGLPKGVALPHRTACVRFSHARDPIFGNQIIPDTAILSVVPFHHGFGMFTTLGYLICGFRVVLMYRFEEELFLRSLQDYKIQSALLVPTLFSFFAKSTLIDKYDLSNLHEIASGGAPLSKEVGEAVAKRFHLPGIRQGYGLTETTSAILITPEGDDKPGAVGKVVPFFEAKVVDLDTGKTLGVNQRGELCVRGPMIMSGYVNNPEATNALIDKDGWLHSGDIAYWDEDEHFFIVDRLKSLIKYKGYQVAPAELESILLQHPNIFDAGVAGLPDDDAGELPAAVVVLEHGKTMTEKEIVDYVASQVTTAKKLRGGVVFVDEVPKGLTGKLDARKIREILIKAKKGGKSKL
Active calls of the source: *; nt = no result given.

SMILES	HSF-1 act	HSP90 inh	TWEAK-Fn14 inh	EBV LMP1 NFkB	TROY signal inh	HSF1 inh	HSP90 inh confirm	FLuc counter
COc1ccc(/C=N/Nc2ncccc2[N+](=O)[O-])c(OC)c1	-25	51*	72*	-9	52*	-17	70*	62*
CC(C)(C)c1ccc(-c2noc(CCC(=O)Nc3cccnc3)n2)cc1	-45	45*	36	78*	58*	-46	4	-19
CCc1sc(C(=O)Nc2nc(C)cs2)cc1C	46	21*	4	-13	-6	19	34*	20*
O=C(O)c1cccc(COc2ccc3c(c2)CCC3)c1	-82	83*	12	85*	-89	-79*	95*	93*
O=C(c1cc(-c2ccc(Br)cc2)on1)N1CCOCC1	31	19*	55*	2	-2	23	38*	29*
CC(C)(C)c1ccc(C(=O)NC(=S)Nc2nc3c(s2)CCCC3)cc1	-62	24*	82*	5	84*	-59*	57*	38*
CC(C)NC1(C#N)CCN(Cc2ccccc2)CC1	nt	nt	5	-5	7	nt	nt	nt
CCOc1ccc(NC(=O)c2cc(F)c(F)cc2Cl)cc1OCC	-4	24*	5	-1	6	-1	4	-2
C[C@@H]1CN([C@@H](C)CO)C(=O)CCCn2nncc2CO[C@@H]1CN(C)C(=O)CCC(F)(F)F	nt	nt	-5	2	-8	nt	nt	nt
CC(C)c1ccc(OCc2ccc(C(=O)N3CCCC3)o2)cc1	48	17*	-16	-14	10	28	24*	-15
CCOC(=O)CS(=O)(=O)c1ccccc1	-2	0	4	2	-8	-4	nt	nt
COc1ccc(C/C(C)=N/NC(=S)Nc2ccccc2F)cc1	-70	36*	71*	-8	79*	-64*	48*	35*
O=C(O)c1cccc(NC(=S)NC(=O)c2ccc3ccccc3c2)c1	-75	64*	20	8	-31	-71*	71*	49*
CC(=O)N(C)c1ccc(N=NC2C(=O)N(C(N)=S)N=C2C)cc1 (stereo not given)	41	18*	40	-15	14	29	18*	-7
Cn1cc(CN2CCCC(CNS(=O)(=O)c3cccc4cccnc34)C2)cn1 (stereo not given)	-27	0	8	2	-10	-7	nt	nt
CC(/C=N/NC(=O)c1cc(-c2ccc(Cl)cc2)nc2ccccc12)=C\c1ccco1	-6	5	6	-2	-14	-10	nt	nt
NC(CCc1ccccc1)c1csc(Nc2nncc3ccccc23)n1 (stereo not given)	nt	nt	-32	nt	-16	nt	nt	nt
COc1cccc(NC(=O)NNC(=O)C(C)Oc2ccc3ccccc3c2)c1 (stereo not given)	-3	-7	-12	7	-15	-5	nt	nt
CC(=C/C(=O)O)/C=C/c1ccc([N+](=O)[O-])cc1	nt	0	35	4	-32	nt	nt	nt
Cc1nnsc1S(=O)c1ccc(F)cc1 (stereo not given)	-10	24*	18	-1	-15	4	-6	-11
Cc1c(NC(=O)C(c2ccccc2)c2ccccc2)cccc1C(=O)O	13	1	2	-11	-41	-1	nt	nt
CCOC(=O)c1nc(N/N=C/c2ccccc2)sc1Br	4	21*	7	-14	-29	3	28*	-24
Cc1noc(C)c1C(=O)N1CCC1(C)C(=O)NS(=O)(=O)c1cccc(OC(F)F)c1 (stereo not given)	nt	nt	-5	nt	30	nt	nt	nt
COc1ccc(C(=O)c2[nH]c(N)c(C(=O)NCCc3c[nH]c4ccccc34)c2-c2ccc(OC)c(OC)c2)cc1	nt	nt	25	nt	-7	nt	nt	nt
O=C(NCCc1ccccc1)c1ccccc1NC(=O)C1CC=CCC1C(=O)O (stereo not given)	19	45*	-3	-19	5	0	-10	-12
SMILES	HSF-1 act	HSP90 inh	TWEAK-Fn14 inh	EBV LMP1 NFkB	TROY signal inh	HSF1 inh	HSP90 inh confirm	FLuc counter
CCOC(=O)c1ccccc1OC(=O)CS(=O)c1ccccc1[N+](=O)[O-] (stereo not given)	24	-1	-2	-1	6	27	nt	nt
O=[N+]([O-])c1ccc(O)c2cccnc12	10	-3	3	0	7	4	nt	nt
CSCC[C@H](NC(=O)OC(C)(C)C)C(=O)N/N=C/c1ccc2nccnc2c1	nt	5	-17	-107	-30	nt	nt	nt
COc1ccc(OC)c(NC(=O)CCNC(=O)N2CC(=O)Nc3ccccc32)c1	nt	nt	-16	3	-4	nt	nt	nt
CCCCC[C@H](C)N1C[C@@H](COCc2ccccc2)Oc2cc(N3CCC[C@@H]3COC)ccc2S1(=O)=O	nt	nt	5	nt	-24	nt	nt	nt
c1csc(-c2ccc(N3CCOCC3)nn2)c1	19	28*	-13	13	25	8	34*	17*
O=C(NC(=S)Nc1ccc2c(c1)OCCO2)c1ccco1	33	24*	24	-4	-22	17	20*	3
COC(=O)c1ccc(N/C=C/C(=O)c2ccccc2)cc1	-21	21*	51*	-12	-21	1	52*	3
Cc1ccc(NC(=O)CCNC(=O)Cn2ccc3ccccc3c2=O)cc1F	5	44*	-7	-21	-21	6	26*	23*
CCCNC(=O)C1(C)CCCN(C(=O)c2ccc3snnc3c2)C1 (stereo not given)	nt	nt	9	nt	-10	nt	nt	nt
O=C(Nc1ccccc1)c1cc(C2CCCCN2C(=O)c2cccs2)on1 (stereo not given)	nt	nt	-23	nt	-12	nt	nt	nt
Nn1nnc2ccccc21	34	nt	-7	-1	23	7	nt	nt
COc1ccccc1C(=O)Nc1cccc(SC)c1	17	-2	-22	-14	-36	4	nt	nt
CCC(=O)c1ccc(OCC(=O)Nc2ccc(N3CCOCC3)cc2N2CCOCC2)cc1	-6	28*	-28	-3	-15	-13	-5	-10
COc1ccc(-c2nc(CS(=O)CC(=O)NCc3cccnc3)c(C)o2)cc1 (stereo not given)	-17	-1	12	-5	0	-1	nt	nt
O=C(NCc1ccccc1)c1cccc(COc2ccc3c(c2)CCC3)c1	-35	36*	3	58*	-54	-35	45*	45*
CSc1nsc(N/N=C/c2ccc3c(c2)OCO3)c1C#N	9	1	-52	-65	-48	2	nt	nt
Cc1ccccc1Oc1nc2c(C)cccn2c(=O)c1/C=C(\C#N)C(=O)NC1CCS(=O)(=O)C1 (stereo not given)	72*	17*	-5	15	17	43	26*	-11
CC1CCCCC1NC(=O)CSc1nnc(C(F)(F)F)n1C (stereo not given)	nt	nt	1	-2	-13	nt	nt	nt
Cc1cccc(C(=O)Oc2coc(CSc3nnc(NC(=O)C4CC4)s3)cc2=O)c1	2	-1	18	1	25	-5	nt	nt

Screening results deposited in PubChem BioAssay by several laboratories.
